Nine molecules from PubChem BioAssay (NCI) can be followed below.

Experiment [1] in a line: NCI Yeast Anticancer Drug Screen. Data for the rad50 strain (AID 155).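 Note: 0% = growth of vehicle-only cultures of the same strain.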 To be noted: S. cerevisiae rad50 strain growth inhibition, stronger effect = higher value. The essentials:
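Growth of the mutant yeast was measured after compound exposure and referenced to vehicle-treated cultures.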

The nature of experiment [2]: NCI Yeast Anticancer Drug Screen. Data for the mec2-1 strain (AID 157). To be noted: S. cerevisiae mec2-1 strain, stronger effect = higher value. The essentials: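 Using mec2-1 yeast: add compound, measure growth, express inhibition versus vehicle-treated cultures.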
Experiment [3] can be described thus: NCI Yeast Anticancer Drug Screen. Data for the sgs1 mgt1 strain (AID 161).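 Note: 0% = growth of cultures given vehicle only.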 The following applies: S. cerevisiae sgs1 mgt1 strain, stronger effect = higher value. The essentials: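 This yeast growth screen uses a strain with defined DNA-repair lesions; compound-treated growth is compared with vehicle-treated growth.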
A short description of experiment [4]: NCI Yeast Anticancer Drug Screen. Data for the cln2 rad14 strain (AID 165).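 Note: 0% = growth equal to vehicle treated cultures.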 The following applies: S. cerevisiae cln2 rad14 strain, stronger effect = higher value. The essentials: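 Yeast strain cln2 rad14, bearing defects in cell cycle control and DNA repair, serves as the test system; values reflect growth inhibition compared with vehicle.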
The nature of experiment [5]: NCI Yeast Anticancer Drug Screen. Data for the bub3 strain (AID 167). The following applies: S. cerevisiae bub3 mutant strain, stronger effect = higher value. The gist of the method: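 Whole-cell yeast assay. The mutant strain was incubated with compounds, and growth inhibition was determined by comparison with vehicle-treated cells.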
Experiment [6] can be described thus: NCI Yeast Anticancer Drug Screen. Data for the mlh1 rad18 strain (AID 175). The following applies: S. cerevisiae mlh1 rad18 strain growth inhibition, stronger effect = higher value. The gist of the method: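 Steps: expose repair-defective yeast to compound; measure growth; express inhibition against vehicle-treated controls.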
Setting [7] is: at 5.0 µM (retest, dose inferred, filed as 0.5).
The mark [8] stands for this setting: at 50.0 µM (retest, dose inferred, filed as 5.0).

This is part of a sample that, as a whole, favours compounds with a hit. Of some 79,000 tested, about 15% had one in any assay. A number with no mark means an inactive call. Activity calls are given as the source filed them. Cut-off read from the data, not from the text of the source: active = growth inhibition above about 70%; inactive = the rest.

Consider `CC(=O)OCc1cc2c(s1)C(=O)c1sccc1C2=O`, for which the growth inhibition was 21% in experiment [1] (setting [7]); 83% (active) in experiment [1] (setting [8]); 49.6% in experiment [1] (at 50.0 µM); 8% in experiment [2] (setting [7]); 67% in experiment [2] (setting [8]); 81% (active) in experiment [2] (at 50.0 µM). Besides, the growth inhibition in experiment [3] (setting [7]) is 12%; in experiment [3] (setting [8]), 15%; in experiment [3] (at 50.0 µM), 88.8% (active); in experiment [4] (setting [7]) it was 11%; in experiment [4] (setting [8]), 21%; in experiment [4] (at 50.0 µM) it was 86.2% (active). Moreover, the growth inhibition in experiment [5] (setting [7]) is 41%; in experiment [5] (setting [8]) it was 60%; in experiment [5] (at 50.0 µM), 88.7% (active); in experiment [6] (setting [7]), 24%; in experiment [6] (setting [8]), 89% (active); in experiment [6] (at 50.0 µM) it was 89% (active).
With `CC(C)N(CCOc1ccc(/C=C/c2ccccc2)cc1)C(C)C`, the growth inhibition in experiment [1] (setting [7]) is 4%; in experiment [1] (setting [8]), 1%; in experiment [1] (at 50.0 µM), 12.1%; in experiment [2] (setting [7]), 4%; in experiment [2] (setting [8]) it was 1%; in experiment [2] (at 50.0 µM), -1.45%. Further, the growth inhibition in experiment [3] (setting [7]) was 8%; in experiment [3] (setting [8]) it was 2%; in experiment [3] (at 50.0 µM) it was 55.9%; in experiment [4] (setting [7]), 6%; in experiment [4] (setting [8]), 2%; in experiment [4] (at 50.0 µM), 8.5%. Further, the growth inhibition in experiment [5] (setting [7]) is 4%; in experiment [5] (setting [8]) it was -3%; in experiment [5] (at 50.0 µM), 75.8% (active); in experiment [6] (setting [7]), 6%; in experiment [6] (setting [8]), 4%; in experiment [6] (at 50.0 µM), 9.3%.
On to `CC1OC(OC2C(Oc3c(-c4ccc(O)c(O)c4O)oc4cc(O)ccc4c3=O)OC(CO)C(O)C2O)C(O)C(O)C1O` (configuration not stated), for which the growth inhibition was -4% in experiment [1] (setting [7]); -8% in experiment [1] (setting [8]); 22.9% in experiment [1] (at 50.0 µM); -5% in experiment [2] (setting [7]); 0% in experiment [2] (setting [8]); -5.3% in experiment [2] (at 50.0 µM). In addition, the growth inhibition in experiment [3] (setting [7]) is -5%; in experiment [3] (setting [8]), 1%; in experiment [3] (at 50.0 µM), -7.95%; in experiment [4] (setting [7]), 7%; in experiment [4] (setting [8]) it was 0%; in experiment [4] (at 50.0 µM), -8.85%. Further, the growth inhibition is -1% in experiment [5] (setting [7]); 0% in experiment [5] (setting [8]); 3.25% in experiment [5] (at 50.0 µM); -5% in experiment [6] (setting [7]); -6% in experiment [6] (setting [8]); -10.7% in experiment [6] (at 50.0 µM).
With `c1ccc(OCC2c3ccccc3Nc3ccccc32)cc1`, the growth inhibition is 98% (active) in experiment [1] (setting [7]); 97% (active) in experiment [1] (setting [8]); 71.9% (active) in experiment [1] (at 50.0 µM); 99% (active) in experiment [2] (setting [7]); 98% (active) in experiment [2] (setting [8]); 28.6% in experiment [2] (at 50.0 µM). Besides, the growth inhibition in experiment [3] (setting [7]) was 99% (active); in experiment [3] (setting [8]), 97% (active); in experiment [3] (at 50.0 µM), 26.9%; in experiment [4] (setting [7]), 99% (active); in experiment [4] (setting [8]), 96% (active); in experiment [4] (at 50.0 µM), -51.8%. The growth inhibition in experiment [5] (setting [7]) is 92% (active); in experiment [5] (setting [8]), 97% (active); in experiment [5] (at 50.0 µM) it was -0.2%; in experiment [6] (setting [7]), 99% (active); in experiment [6] (setting [8]) it was 95% (active); in experiment [6] (at 50.0 µM) it was 67.2%.
For the molecule `CCCCCCC1CCC(CCCCCCCC(=O)N2CCN(C)CC2)C(C/C=C/CCCCCCCC(=O)N2CCN(C)CC2)C1CCCCC` (configuration not stated), the growth inhibition in experiment [1] (setting [7]) is 3%; in experiment [1] (setting [8]) it was 93% (active); in experiment [1] (at 50.0 µM) it was 98.8% (active); in experiment [2] (setting [7]) it was -1%; in experiment [2] (setting [8]) it was 75% (active); in experiment [2] (at 50.0 µM), 99.3% (active). The growth inhibition in experiment [3] (setting [7]) is 1%; in experiment [3] (setting [8]), 70% (active); in experiment [3] (at 50.0 µM), 99.3% (active); in experiment [4] (setting [7]), -1%; in experiment [4] (setting [8]) it was 84% (active); in experiment [4] (at 50.0 µM), 92.6% (active). Also, the growth inhibition in experiment [5] (setting [7]) was 4%; in experiment [5] (setting [8]) it was 90% (active); in experiment [5] (at 50.0 µM), 98.7% (active); in experiment [6] (setting [7]), 6%; in experiment [6] (setting [8]), 95% (active); in experiment [6] (at 50.0 µM), 98.9% (active).
With `O=C1CNC(=O)c2cc(N=Cc3cc(Br)ccc3O)ccc2N1`, the growth inhibition in experiment [1] (setting [7]) was 10%; in experiment [1] (setting [8]) it was 95% (active); in experiment [1] (at 50.0 µM), 82% (active); in experiment [2] (setting [7]), 8%; in experiment [2] (setting [8]) it was 98% (active); in experiment [2] (at 50.0 µM), 62%. In addition, the growth inhibition was 13% in experiment [3] (setting [7]); 96% (active) in experiment [3] (setting [8]); 93.5% (active) in experiment [3] (at 50.0 µM); 2% in experiment [4] (setting [7]); 30% in experiment [4] (setting [8]); 22.6% in experiment [4] (at 50.0 µM). Further, the growth inhibition in experiment [5] (setting [7]) was -1%; in experiment [5] (setting [8]), 95% (active); in experiment [5] (at 50.0 µM), 43.4%; in experiment [6] (setting [7]) it was 12%; in experiment [6] (setting [8]), 97% (active); in experiment [6] (at 50.0 µM), 71.9% (active).
Regarding `CC(=O)Oc1ccc(Cl)cc1Cc1cc(Cl)ccc1OC(C)=O`, the growth inhibition is 17% in experiment [1] (setting [7]); 85% (active) in experiment [1] (setting [8]); 94.2% (active) in experiment [1] (at 50.0 µM); -1% in experiment [2] (setting [7]); 93% (active) in experiment [2] (setting [8]); 90.7% (active) in experiment [2] (at 50.0 µM). For the same molecule, the growth inhibition was 7% in experiment [3] (setting [7]); 83% (active) in experiment [3] (setting [8]); 94.5% (active) in experiment [3] (at 50.0 µM); -4% in experiment [4] (setting [7]); 94% (active) in experiment [4] (setting [8]); 89.2% (active) in experiment [4] (at 50.0 µM). The growth inhibition in experiment [5] (setting [7]) was -3%; in experiment [5] (setting [8]), 88% (active); in experiment [5] (at 50.0 µM) it was 94.5% (active); in experiment [6] (setting [7]), 2%; in experiment [6] (setting [8]), 94% (active); in experiment [6] (at 50.0 µM), 95.2% (active).
As to `CC1OC(c2ccc3c(c2)OCO3)OC1C` (configuration not stated), the growth inhibition in experiment [1] (setting [7]) is 1%; in experiment [1] (setting [8]) it was 0%; in experiment [1] (at 50.0 µM), -21.6%; in experiment [2] (setting [7]), -4%; in experiment [2] (setting [8]) it was -7%; in experiment [2] (at 50.0 µM), 20.1%. Also, the growth inhibition in experiment [3] (setting [7]) is -4%; in experiment [3] (setting [8]), -5%; in experiment [3] (at 50.0 µM), 24.6%; in experiment [4] (setting [7]), 0%; in experiment [4] (setting [8]), -2%; in experiment [4] (at 50.0 µM), 70.7% (active). Further, the growth inhibition was -8% in experiment [5] (setting [7]); -23% in experiment [5] (setting [8]); 25% in experiment [5] (at 50.0 µM); 2% in experiment [6] (setting [7]); 0% in experiment [6] (setting [8]); 64.7% in experiment [6] (at 50.0 µM).
On to `CCOC(=O)CC1C(=O)N(c2nc(-c3ccc(Br)cc3)cs2)N=C1C` (configuration not stated), for which the growth inhibition in experiment [1] (setting [7]) was 2%; in experiment [1] (setting [8]), 2%; in experiment [1] (at 50.0 µM), 43.5%; in experiment [2] (setting [7]) it was 2%; in experiment [2] (setting [8]) it was 37%; in experiment [2] (at 50.0 µM) it was 23.1%. In addition, the growth inhibition in experiment [3] (setting [7]) is 3%; in experiment [3] (setting [8]), 7%; in experiment [3] (at 50.0 µM), 60.7%; in experiment [4] (setting [7]) it was -2%; in experiment [4] (setting [8]), -9%; in experiment [4] (at 50.0 µM), 32.3%. The growth inhibition was -23% in experiment [5] (setting [7]); -8% in experiment [5] (setting [8]); 4.05% in experiment [5] (at 50.0 µM); 2% in experiment [6] (setting [7]); -19% in experiment [6] (setting [8]); 75.8% (active) in experiment [6] (at 50.0 µM).
